In the supplement of paper PMC10849652:
Targets with a hit are over-represented here; the source holds about 8,800 in all. About 0.5% of all pairs of compound and target were hits.

These targets were tested with Cc1cn(-c2cc(NC(=O)c3ccc(C)c(Nc4nccc(-c5cccnc5)n4)c3)cc(C(F)(F)F)c2)cn1 [nilotinib] (assay: log2 fold change, soluble protein after heating vs DMSO (PISA); higher = thermal stabilisation; K562 lysate, 10 uM; active = over 0.2 and 3.5 SD of the protein, either way, in both replicates (recomputed)).
How it was run: (§1)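 Dounce homogenisation of K562 pellets in PBS pH 7.4 with 1 mM MgCl2 produced a crude extract, used at 1 mg/mL protein. Exposure to 10 μM compound lasted 30 min, and aliquots were then heated for 3 min across 48°C-58°C, pooled and brought to 0.5% NP-40 at 4°C. The supernatant after 21,000xg for 90 min was quantified by TMTpro 16plex LC-MS/MS with channel sums equalised. Duplicate values are given as log-two fold change in thermal stability relative to solvent controls.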

Sequence of UniProt Q9Y4P3 (Q9Y4P3 whole entry, looked up): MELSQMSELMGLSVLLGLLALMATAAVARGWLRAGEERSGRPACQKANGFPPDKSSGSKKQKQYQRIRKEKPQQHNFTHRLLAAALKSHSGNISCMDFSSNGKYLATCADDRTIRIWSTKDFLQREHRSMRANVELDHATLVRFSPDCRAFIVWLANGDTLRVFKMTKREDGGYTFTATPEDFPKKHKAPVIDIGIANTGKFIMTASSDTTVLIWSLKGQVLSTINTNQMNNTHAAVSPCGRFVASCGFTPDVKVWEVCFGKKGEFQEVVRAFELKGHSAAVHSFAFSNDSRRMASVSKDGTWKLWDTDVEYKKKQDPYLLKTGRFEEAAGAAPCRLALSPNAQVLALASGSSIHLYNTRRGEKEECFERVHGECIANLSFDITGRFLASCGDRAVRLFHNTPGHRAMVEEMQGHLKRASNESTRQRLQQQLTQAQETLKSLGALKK
Sequence of UniProt P28289 (P28289 whole entry, looked up): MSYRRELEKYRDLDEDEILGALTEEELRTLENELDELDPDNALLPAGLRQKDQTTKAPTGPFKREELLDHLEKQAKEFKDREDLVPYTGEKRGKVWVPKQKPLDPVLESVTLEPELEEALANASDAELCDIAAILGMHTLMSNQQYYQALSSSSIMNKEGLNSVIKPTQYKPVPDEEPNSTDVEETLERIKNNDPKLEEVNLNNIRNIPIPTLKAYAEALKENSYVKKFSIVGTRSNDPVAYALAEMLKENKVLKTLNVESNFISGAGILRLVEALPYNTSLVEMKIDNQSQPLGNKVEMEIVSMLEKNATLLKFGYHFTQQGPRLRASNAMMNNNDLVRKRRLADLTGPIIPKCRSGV
Sequence of UniProt Q9Y5L0 (Q9Y5L0 whole entry, looked up): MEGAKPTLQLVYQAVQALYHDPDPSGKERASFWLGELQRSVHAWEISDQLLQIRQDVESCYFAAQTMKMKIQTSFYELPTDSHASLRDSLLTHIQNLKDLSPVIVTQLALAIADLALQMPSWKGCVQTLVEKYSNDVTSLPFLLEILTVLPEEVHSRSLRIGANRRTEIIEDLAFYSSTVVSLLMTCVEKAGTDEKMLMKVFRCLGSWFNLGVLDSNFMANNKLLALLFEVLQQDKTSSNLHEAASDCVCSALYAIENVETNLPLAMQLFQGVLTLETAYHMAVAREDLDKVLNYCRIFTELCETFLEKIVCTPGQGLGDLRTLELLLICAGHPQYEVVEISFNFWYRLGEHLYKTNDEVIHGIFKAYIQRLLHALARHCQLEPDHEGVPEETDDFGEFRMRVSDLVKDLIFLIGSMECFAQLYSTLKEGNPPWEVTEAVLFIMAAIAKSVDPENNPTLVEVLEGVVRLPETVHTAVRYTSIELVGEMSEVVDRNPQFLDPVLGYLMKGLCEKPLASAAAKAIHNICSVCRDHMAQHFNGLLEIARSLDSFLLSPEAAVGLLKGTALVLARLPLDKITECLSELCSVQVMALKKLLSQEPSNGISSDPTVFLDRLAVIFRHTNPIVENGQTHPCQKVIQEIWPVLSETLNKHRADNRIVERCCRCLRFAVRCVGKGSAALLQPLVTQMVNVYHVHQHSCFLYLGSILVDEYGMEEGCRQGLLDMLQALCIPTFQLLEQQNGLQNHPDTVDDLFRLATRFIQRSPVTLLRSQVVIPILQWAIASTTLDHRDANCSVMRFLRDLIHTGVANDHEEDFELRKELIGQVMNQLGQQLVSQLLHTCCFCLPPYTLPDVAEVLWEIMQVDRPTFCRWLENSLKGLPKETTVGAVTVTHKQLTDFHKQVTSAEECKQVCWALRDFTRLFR
Sequence of UniProt P48553 (P48553 whole entry, looked up): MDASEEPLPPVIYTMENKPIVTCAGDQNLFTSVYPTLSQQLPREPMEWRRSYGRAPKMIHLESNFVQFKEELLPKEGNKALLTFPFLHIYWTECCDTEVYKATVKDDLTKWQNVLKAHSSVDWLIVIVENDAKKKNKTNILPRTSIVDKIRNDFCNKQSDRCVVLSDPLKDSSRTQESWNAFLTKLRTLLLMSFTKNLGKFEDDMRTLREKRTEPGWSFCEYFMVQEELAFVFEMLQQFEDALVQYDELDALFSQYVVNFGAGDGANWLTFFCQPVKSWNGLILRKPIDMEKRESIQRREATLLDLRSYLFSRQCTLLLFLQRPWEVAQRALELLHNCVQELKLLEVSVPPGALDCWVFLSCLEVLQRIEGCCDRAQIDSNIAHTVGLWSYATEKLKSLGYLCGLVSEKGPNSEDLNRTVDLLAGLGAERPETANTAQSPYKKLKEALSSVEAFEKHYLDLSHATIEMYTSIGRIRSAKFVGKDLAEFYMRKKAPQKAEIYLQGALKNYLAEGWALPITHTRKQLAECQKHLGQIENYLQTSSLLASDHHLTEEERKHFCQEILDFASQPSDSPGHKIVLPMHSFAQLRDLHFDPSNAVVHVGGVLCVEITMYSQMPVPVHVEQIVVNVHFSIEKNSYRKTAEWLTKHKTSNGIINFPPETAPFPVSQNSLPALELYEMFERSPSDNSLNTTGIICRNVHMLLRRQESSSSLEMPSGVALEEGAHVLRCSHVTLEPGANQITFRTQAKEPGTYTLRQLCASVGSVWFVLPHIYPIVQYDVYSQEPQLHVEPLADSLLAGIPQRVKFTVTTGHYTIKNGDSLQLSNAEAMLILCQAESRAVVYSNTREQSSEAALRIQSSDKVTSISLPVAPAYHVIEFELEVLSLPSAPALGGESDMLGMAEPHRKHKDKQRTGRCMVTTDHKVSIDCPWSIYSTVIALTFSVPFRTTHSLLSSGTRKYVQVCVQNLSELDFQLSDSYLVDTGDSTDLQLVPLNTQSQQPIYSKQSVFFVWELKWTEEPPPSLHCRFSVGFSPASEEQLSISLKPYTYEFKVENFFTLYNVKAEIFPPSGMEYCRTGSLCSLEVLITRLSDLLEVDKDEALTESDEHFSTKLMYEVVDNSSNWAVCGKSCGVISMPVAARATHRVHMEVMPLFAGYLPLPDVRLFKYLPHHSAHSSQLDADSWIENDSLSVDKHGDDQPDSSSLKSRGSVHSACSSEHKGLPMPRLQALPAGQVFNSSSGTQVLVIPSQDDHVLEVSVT
Sequence of UniProt Q9NX07 (Q9NX07 whole entry, looked up): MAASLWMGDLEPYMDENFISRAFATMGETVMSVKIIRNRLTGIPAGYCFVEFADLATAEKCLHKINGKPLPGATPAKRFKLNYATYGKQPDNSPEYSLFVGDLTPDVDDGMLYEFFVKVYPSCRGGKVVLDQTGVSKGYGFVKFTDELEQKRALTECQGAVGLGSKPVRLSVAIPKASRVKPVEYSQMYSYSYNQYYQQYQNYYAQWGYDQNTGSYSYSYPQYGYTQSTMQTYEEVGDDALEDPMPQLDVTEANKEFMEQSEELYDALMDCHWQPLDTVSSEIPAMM
Sequence of UniProt Q8IZ69 (Q8IZ69 whole entry, looked up): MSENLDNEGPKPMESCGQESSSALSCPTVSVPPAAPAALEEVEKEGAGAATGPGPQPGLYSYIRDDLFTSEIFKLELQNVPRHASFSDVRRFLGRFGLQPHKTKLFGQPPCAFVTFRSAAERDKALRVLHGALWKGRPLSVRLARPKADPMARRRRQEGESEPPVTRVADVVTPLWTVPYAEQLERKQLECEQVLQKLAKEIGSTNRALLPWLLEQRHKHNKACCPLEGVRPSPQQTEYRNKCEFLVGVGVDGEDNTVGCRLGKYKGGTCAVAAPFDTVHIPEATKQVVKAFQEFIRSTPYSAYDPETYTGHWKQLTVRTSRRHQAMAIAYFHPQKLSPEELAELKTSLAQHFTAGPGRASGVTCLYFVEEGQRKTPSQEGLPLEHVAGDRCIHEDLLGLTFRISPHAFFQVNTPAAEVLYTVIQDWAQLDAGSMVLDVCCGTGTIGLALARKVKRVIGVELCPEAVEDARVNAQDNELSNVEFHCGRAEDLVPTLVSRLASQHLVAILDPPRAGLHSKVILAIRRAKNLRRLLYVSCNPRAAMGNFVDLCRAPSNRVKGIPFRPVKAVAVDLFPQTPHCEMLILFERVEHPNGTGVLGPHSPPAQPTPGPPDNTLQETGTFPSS
Sequence of UniProt P62256 (P62256 whole entry, looked up): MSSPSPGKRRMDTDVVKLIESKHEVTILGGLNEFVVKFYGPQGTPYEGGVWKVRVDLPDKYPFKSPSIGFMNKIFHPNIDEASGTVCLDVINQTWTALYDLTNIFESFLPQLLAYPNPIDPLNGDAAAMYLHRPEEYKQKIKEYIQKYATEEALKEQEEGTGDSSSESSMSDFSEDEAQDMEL
Sequence of UniProt Q96S44 (Q96S44 whole entry, looked up): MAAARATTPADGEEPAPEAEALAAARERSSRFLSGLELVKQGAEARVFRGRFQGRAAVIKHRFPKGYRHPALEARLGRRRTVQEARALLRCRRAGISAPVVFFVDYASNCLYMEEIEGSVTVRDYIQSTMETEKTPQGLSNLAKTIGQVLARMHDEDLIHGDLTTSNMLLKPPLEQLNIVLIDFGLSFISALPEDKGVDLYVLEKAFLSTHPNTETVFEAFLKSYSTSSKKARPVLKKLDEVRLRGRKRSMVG
Sequence of UniProt P04183 (P04183 whole entry, looked up): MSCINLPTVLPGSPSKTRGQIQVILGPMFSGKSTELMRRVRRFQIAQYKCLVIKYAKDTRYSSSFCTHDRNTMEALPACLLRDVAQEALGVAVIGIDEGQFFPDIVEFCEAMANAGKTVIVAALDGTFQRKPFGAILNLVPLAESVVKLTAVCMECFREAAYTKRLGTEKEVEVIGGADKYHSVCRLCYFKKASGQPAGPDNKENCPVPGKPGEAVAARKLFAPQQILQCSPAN
Sequence of UniProt Q9Y5K5 (Q9Y5K5 whole entry, looked up): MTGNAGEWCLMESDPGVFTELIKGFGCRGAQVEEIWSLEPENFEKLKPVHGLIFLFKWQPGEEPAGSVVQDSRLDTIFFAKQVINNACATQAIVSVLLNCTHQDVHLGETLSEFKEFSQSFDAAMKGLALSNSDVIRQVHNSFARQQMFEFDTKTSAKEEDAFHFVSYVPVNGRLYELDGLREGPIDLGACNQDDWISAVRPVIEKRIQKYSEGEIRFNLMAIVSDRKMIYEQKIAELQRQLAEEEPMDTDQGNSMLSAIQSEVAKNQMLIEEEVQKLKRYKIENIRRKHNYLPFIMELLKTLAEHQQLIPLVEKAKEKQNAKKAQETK

log2 fold change, inactive:
TBCE (UniProt Q15813) -0.001
TNPO3 (UniProt Q9Y5L0) -0.016
TRIM33 (UniProt H0Y612) -0.021
TPST2 (UniProt O60704) -0.02
UBR4 (UniProt Q5T4S7) 0.007
TTK (UniProt P33981) 0.007
TP53RK (UniProt Q96S44) 0.011
TUBGCP3 (UniProt Q96CW5) -0.031
UBR3 isoform 4 (UniProt Q6ZT12) 0.003
TRIM33 isoform 2 (UniProt Q9UPN9) 0.004
TOE1 (UniProt Q96GM8) -0.039
UBA1 (UniProt P22314) -0.004
TUBB1 (UniProt Q9H4B7) 0.095
TUBGCP2 isoform 4 (UniProt Q9BSJ2) -0.016
TPM4 isoform 2 (UniProt P67936) 0.052
TMOD1 (UniProt P28289) -0.029
TRAPPC10 (UniProt P48553) 0.008
TRMT12 (UniProt Q53H54) -0.02
TSPAN13 (UniProt O95857) -0.067
UBE2H (UniProt P62256) -0.021
TLE3 isoform 5 (UniProt Q04726) 0.142
TSFM (UniProt P43897) -0.013
TRMT2A (UniProt Q8IZ69) -0.034
TUBA1B (UniProt P68363) -0.043
TUT4 (UniProt Q5TAX3) -0.06
TBL2 (UniProt Q9Y4P3) -0.025
TK1 (UniProt P04183) -0.009
TTC5 (UniProt Q8N0Z6) 0.012
TRNAU1AP (UniProt Q9NX07) -0.145
UBR5 (UniProt O95071) 0.006
TRAF2 isoform 2 (UniProt Q12933) -0.02
UCHL5 isoform 3 (UniProt Q9Y5K5) 0.016
TRIM23 (UniProt P36406) 0.107
TRIM11 (UniProt Q96F44) -0.019

What follows are targets tested with Cc1nc(Nc2n[nH]c3c2CN(C(=O)N[C@H](CN(C)C)c2ccccc2)C3(C)C)c2sccc2n1 in the same assay as above.
How it was run: as §1

log2 fold change, inactive:
TBCE (UniProt Q15813) -0.008
TNPO3 (UniProt Q9Y5L0) 0.017
TRIM33 (UniProt H0Y612) 0.153
TPST2 (UniProt O60704) -0.03
UBR4 (UniProt Q5T4S7) 0.002
TTK (UniProt P33981) 0.236
TP53RK (UniProt Q96S44) 0
TUBGCP3 (UniProt Q96CW5) 0.029
UBR3 isoform 4 (UniProt Q6ZT12) -0.033
TRIM33 isoform 2 (UniProt Q9UPN9) -0.012
TOE1 (UniProt Q96GM8) -0.012
UBA1 (UniProt P22314) 0.014
TUBB1 (UniProt Q9H4B7) -0.013
TUBGCP2 isoform 4 (UniProt Q9BSJ2) 0.012
TPM4 isoform 2 (UniProt P67936) -0.048
TMOD1 (UniProt P28289) -0.032
TRAPPC10 (UniProt P48553) 0
TRMT12 (UniProt Q53H54) -0.005
TSPAN13 (UniProt O95857) 0.02
UBE2H (UniProt P62256) -0.041
TLE3 isoform 5 (UniProt Q04726) -0.174
TSFM (UniProt P43897) 0.021
TRMT2A (UniProt Q8IZ69) -0.011
TUBA1B (UniProt P68363) -0.009
TUT4 (UniProt Q5TAX3) 0.02
TBL2 (UniProt Q9Y4P3) -0.043
TK1 (UniProt P04183) 0.002
TTC5 (UniProt Q8N0Z6) -0.064
TRNAU1AP (UniProt Q9NX07) 0.016
UBR5 (UniProt O95071) 0.027
TRAF2 isoform 2 (UniProt Q12933) 0.008
UCHL5 isoform 3 (UniProt Q9Y5K5) -0.008
TRIM23 (UniProt P36406) -0.004
TRIM11 (UniProt Q96F44) 0.053
